About 15 (0.007%) of roughly 200,000 compounds were called active. Cut-off read from the data, not from the text of the source: active = displacement above about 50%; inactive = the rest. The full list was thinned out, with actives kept by preference.
molecular target: E3 ubiquitin-protein ligase XIAP (Homo sapiens) (UniProt P98170); assay: XIAP antagonists, biochemical, IAP family, fluorescence polarization (AID 1018); conditions: XIAP BIR domain, fluorescence polarization peptide displacement; at 20 µM; hits give high values
Sequence (P98170 whole entry, looked up, the tested form may be a part): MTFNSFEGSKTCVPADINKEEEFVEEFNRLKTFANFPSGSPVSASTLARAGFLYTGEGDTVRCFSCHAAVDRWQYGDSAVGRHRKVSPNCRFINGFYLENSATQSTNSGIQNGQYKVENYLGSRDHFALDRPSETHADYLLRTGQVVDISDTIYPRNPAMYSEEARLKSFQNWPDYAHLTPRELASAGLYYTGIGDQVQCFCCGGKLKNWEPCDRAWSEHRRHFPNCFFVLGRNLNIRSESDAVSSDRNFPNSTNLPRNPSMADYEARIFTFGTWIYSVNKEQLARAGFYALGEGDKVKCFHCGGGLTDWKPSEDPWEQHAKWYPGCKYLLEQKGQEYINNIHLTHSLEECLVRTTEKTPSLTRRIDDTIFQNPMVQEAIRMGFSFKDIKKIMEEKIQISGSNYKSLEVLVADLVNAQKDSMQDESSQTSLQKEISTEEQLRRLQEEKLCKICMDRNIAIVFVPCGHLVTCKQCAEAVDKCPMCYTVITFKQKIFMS

SMILES | displacement
CC(C)CNC(=O)NC(=O)COc1ncnc2sccc12 | -1.4% (inactive)
COc1ccc(CN2C(=O)c3cccnc3C2Nc2cc(Cl)ccc2OC)cc1 (stereo not given) | 63.8% (active)
Cc1cc(=O)[nH]c(S/C=C/c2ccccc2)n1 | 0.7% (inactive)
COc1ccc(N(CC(O)CN2CCCCC2)S(=O)(=O)c2ccc(C)cc2)cc1 (stereo not given) | -3.7% (inactive)
Cc1cc(NC(=O)COn2nnc3ccc(Cl)cc32)no1 | -5.1% (inactive)
O=S(=O)(/C=C/c1ccccc1)N1CCN(c2ccccc2)CC1 | -3.9% (inactive)
Cc1cccc2cc(COC(=O)C(C)C)c(=O)[nH]c12 | -4.3% (inactive)
CCNS(=O)(=O)c1ccc(Br)c(OC)c1 | -3.2% (inactive)
COc1ccc(NC(=O)OCCN2CCN(Cc3ccccc3)CCC2=O)cc1 | -8% (inactive)
CCCCCC(=O)N1CCN(CCN=CC2=C(O)CC(c3ccc(OC)c(OC)c3)CC2=O)CC1 (stereo not given) | -3.4% (inactive)
Cc1ccc(N/C(N)=N/c2nc(CSc3ccc(C)cc3)cc(=O)[nH]2)cc1 | 1.1% (inactive)
O=C(/C=C/c1ccco1)NCC(=O)N/N=C/c1ccccc1[N+](=O)[O-] | -3.9% (inactive)
CCOC(=O)C(=O)Nc1cc(Cl)ccc1C | -10.6% (inactive)
CC(=O)COc1cc(C)cc2oc(=O)c(C)c(C)c12 | 61.1% (active)
Cc1ccc2nc(C3CCCN(C(=S)Nc4ccccc4C)C3)[nH]c2c1 (stereo not given) | -10% (inactive)
Cc1nn(CCC#N)c2[nH]c(=O)cc(C(F)(F)F)c12 | -4.9% (inactive)
CC(C)Oc1cccc(C(=O)C2CCCN(Cc3ccc4nonc4c3)C2)c1 (stereo not given) | -5.9% (inactive)
COc1ccc(N(CC(=O)NCCSC2CCCCC2)S(C)(=O)=O)c(OC)c1 | -4.6% (inactive)
O=C(COC(=O)c1cccc(S(=O)(=O)N2CCc3ccccc32)c1)Nc1ccc(Cl)cn1 | -4.3% (inactive)
CC(=O)c1cc(-c2ccccc2)n(CC(=O)Nc2cc(C)cc(C)c2)c1C | -1% (inactive)
Cc1ccc(C(NC(N)=O)c2ccccc2C)cc1 (stereo not given) | -1.9% (inactive)
O=C1c2ccccc2-c2onc3ccc(NCc4ccco4)c1c23 | 76.4% (inactive)
COc1ccccc1CCc1nnc(CCC(=O)NCCCOc2cccnc2)o1 | -4.3% (inactive)
COc1ccc(OC)c(NC(=O)C23CC4CC(C2)CC(n2cnc(Br)n2)(C4)C3)c1 | -3.2% (inactive)
CCN1/C(=C/c2ccc3cc(C)ccc3[n+]2CC)Sc2cc(C)ccc21 | 1.8% (inactive)
Cc1ccc(-n2c(-c3ccccc3)c[n+]3c2CCc2ccccc2-3)c(C)c1 | -4.9% (inactive)
COc1cccc(C(=O)COc2cccc(NC(=O)c3cccc([N+](=O)[O-])c3)c2)c1 | -1.9% (inactive)
O=C(NC1CCCC1)C(c1ccncc1)N(Cc1ccco1)C(=O)c1ccc(-c2ccccc2)[nH]1 (stereo not given) | -0.5% (inactive)

SMILES | displacement
CCC(C(=O)O/N=C(\N)c1ccc(Cl)cc1)c1ccccc1 (stereo not given) | -3.6% (inactive)
CC(=O)Nc1cccc(NC(=O)Nc2cccc(Cl)c2C)c1 | -2.6% (inactive)
CC(=O)OCCNc1cc(N2CCN(C)CC2)c2noc3c2c1C(=O)c1ccccc1-3 | -1.6% (inactive)
CCCc1cc(-c2n[nH]c(=S)n2CC)cs1 | -5.7% (inactive)
COc1cc2nc(CN3CCN(S(=O)(=O)c4ccc(Cl)cc4)CC3)[nH]c(=O)c2cc1OC | -6.8% (inactive)
Cc1ccc(Cn2nnc3c(=O)[nH]c(C4CCN(S(=O)(=O)c5ccc(F)cc5)CC4)nc32)cc1 | 63.3% (active)
CCN(CC)CCN(C(=O)c1c(F)cccc1F)c1nc2cc(C)cc(C)c2s1 | -3.6% (inactive)
Cc1cc(C)c(NC(=S)N(CCN(C)C)Cc2cccs2)c(C)c1 | -10.6% (inactive)
COc1ccccc1N1CCN(C(=O)CCN2C(=O)c3cccc4cccc(c34)C2=O)CC1 | -4.4% (inactive)
Fc1cccc(Cn2cc(C(=S)N3CCOCC3)c3ccccc32)c1 | -4.3% (inactive)
Cc1ccc(NC(=O)COC(=O)c2ccc3c(c2)NC(=O)C2CCCN32)cc1 (stereo not given) | -1.5% (inactive)
CSc1nnc(-c2cccs2)n1-c1ccccc1 | 0.8% (inactive)
CC1CCN(S(=O)(=O)c2ccc(N/N=C(/C#N)C(N)=O)cc2)CC1 | -6.4% (inactive)
O=C(Nc1cn(-c2ccccc2)nc1-c1ccc(Cl)cc1)c1ccccc1 | -8.1% (inactive)
O=C1NC2=C(CCc3ccccc32)C(c2ccccc2)N1 (stereo not given) | -5.4% (inactive)
O=C(O)C(Cc1ccccc1)N1Cc2ccccc2C1=O (stereo not given) | -8.8% (inactive)
O=C(O)[C@H](Cc1ccccc1)N1Cc2ccccc2C1=O | 2.3% (inactive)
CC(/C=C1\SC(=S)N(NC(=O)c2ccccc2C)C1=O)=C\c1ccccc1 | -1.8% (inactive)
CN(C)c1nc(N)nc(CSc2nnnn2-c2ccccc2)n1 | -5.7% (inactive)
CCCc1nc(NCc2ccc3c(c2)OCO3)c2nnn(Cc3ccccc3Cl)c2n1 | 51.1% (active)
CCN1CCCC1CNC(=O)Cn1cccc1C(=O)c1ccccc1 (stereo not given) | -6.4% (inactive)
Cc1cc(C(F)(F)F)nn1CC(=O)N(C)c1ccccc1 | -1.9% (inactive)
O=C(CN1CCc2ccccc2C1)Nc1ccc(F)cc1F | -0.5% (inactive)
Cc1cc(OCC(=O)C(C)(C)C)c2c(C)c(C)c(=O)oc2c1 | -1.7% (inactive)
CCOC(=O)c1ccc(NC(=S)NCCCN2CCCCC2)cc1 | -4.4% (inactive)
CCOC(=O)CSC(=S)NC(=O)c1ccc(OC)cc1 | -1.6% (inactive)
CN(C)CCCOC(=O)COc1ccc(C(C)(C)C)cc1 | -1.4% (inactive)
